# PubChem BioAssay (NCATS)
# Results filed as inconclusive are left out. A call without a number means that no potency is given here. The source made the active and inactive calls. Calls follow the shape of the dose curve; as a rule, active = well fitted curve in the direction sought with a large enough effect; inconclusive = small, poorly fitted or top-dose-only effect, or another doubt; inactive = no such curve, though single readings can be large; an effect the other way counts as inactive or inconclusive.
# Assays:
# [1] = Primary qHTS for inhibitors of nuclear receptor binding SET domain protein 2 (NSD2) in an RCH-ACV wild type WT cells (2C) (AID 1645877); settings: RCH-ACV (leukaemia line) NSD2 WT (2C) viability, CellTiter-Glo, 72 h; series mostly up to 44.9 µM; also: nearly all actives have a fitted effect of over 70% in size; also: potency is read from the fitted curve at half-maximal effect
# [2] = molecular target: Glutathione peroxidase 1 (Homo sapiens) (UniProt P07203); test: Primary qHTS Assay for Inhibitors of Recombinant Selenoprotein Glutathione Peroxidase 1 (GPX1) (AID 1845191); settings: recombinant GPX1, GR-coupled NADPH fluorescence, 15 min; series mostly up to 48.8 µM; also: nearly all actives have a fitted effect of over 65% in size
# Procedure, shortened: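 GR-coupled assay: compounds preincubated 30 min at room temperature with GPX1, then reaction started with CHP; final 10 nM GPX1, 1 mM GSH, 0.5 mM CHP, 0.5 mM NADPH, 100 nM GR, 0.01% BSA, pH 7.5 Tris buffer. NADPH fluorescence (340/450 nm) read at 0 and 15 min.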
# [3] = molecular target: Phospholipid hydroperoxide glutathione peroxidase GPX4 (Homo sapiens) (UniProt P36969); test: Primary qHTS Assay for Inhibitors of Recombinant Selenoprotein Glutathione Peroxidase 4 (GPX4) (AID 1845192); settings: recombinant GPX4, GR-coupled NADPH fluorescence, 15 min; series mostly up to 50 µM; also: nearly all actives have a fitted effect of over 65% in size
# Procedure, shortened: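 GR-coupled assay: recombinant GPX4 preincubated 30 min with compound at room temperature; final 200 nM GPX4, 1 mM GSH, 0.5 mM cumene hydroperoxide, 0.5 mM NADPH, 100 nM GR, 0.01% BSA, pH 7.5 Tris. NADPH fluorescence (340/450 nm) read at 0 and 15 min.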
# [4] = molecular target: Luciferin 4-monooxygenase (Photinus pyralis) (UniProt P08659); test: Primary firefly luciferase (FLuc) qHTS assay for identification of artifact compounds. (AID 1845220); settings: purified firefly luciferase, luminescence, 5 min; series mostly up to 54.1 µM; also: nearly all actives have a fitted effect of over 60% in size; also: potency is read from the fitted curve at half-maximal effect
# Procedure, shortened: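 D-luciferin and ATP (10 uM each, final) in Tris acetate buffer pH 7.6 were incubated with compounds for 15 min at room temperature. The reaction was started with 10 nM Photinus pyralis luciferase and luminescence read after 5 min. Percent inhibition was fitted to a 4-parameter Hill equation.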
# [5] = system: Nanoluciferase (engineered Oplophorus gracilirostris luciferase); test: Primary Nanoluciferase (NLuc) qHTS assay for identification of artifact compounds. (AID 1845222); settings: NLuc-conditioned medium, Nano-Glo luminescence, 5 min; series mostly up to 54.1 µM
# Procedure, shortened: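 Diluted conditioned medium from NLuc-expressing S16 cells treated with compounds for 15 min at room temperature, then Nano-Glo substrate added; luminescence read after 5 min. Percent inhibition versus no-enzyme and DMSO controls fitted to 4-parameter Hill equation.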
# [6] = Primary redox qHTS assay for identification of artifact compounds. (AID 1845223); settings: Amplex Red/HRP redox cycling with DTT, fluorescence; series mostly up to 53.8 µM
# Procedure, shortened: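 Amplex Red (25 uM) and HRP (250 mU/mL) in HBSS, with compounds for 15 min, then 250 uM DTT for 30 min, room temperature, dark. Fluorescence 525/598 nm read; normalized to DMSO and 10 uM DA3003; Hill fit.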
# Glutathione peroxidase 1 (Homo sapiens), sequence (P07203 whole entry, looked up): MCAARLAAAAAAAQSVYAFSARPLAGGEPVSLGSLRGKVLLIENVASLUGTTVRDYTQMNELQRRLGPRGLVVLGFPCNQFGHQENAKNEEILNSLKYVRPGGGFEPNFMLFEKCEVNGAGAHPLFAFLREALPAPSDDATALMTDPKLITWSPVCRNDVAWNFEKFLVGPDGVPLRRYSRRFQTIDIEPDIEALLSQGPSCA
# Phospholipid hydroperoxide glutathione peroxidase GPX4 (Homo sapiens), sequence (P36969 whole entry, looked up): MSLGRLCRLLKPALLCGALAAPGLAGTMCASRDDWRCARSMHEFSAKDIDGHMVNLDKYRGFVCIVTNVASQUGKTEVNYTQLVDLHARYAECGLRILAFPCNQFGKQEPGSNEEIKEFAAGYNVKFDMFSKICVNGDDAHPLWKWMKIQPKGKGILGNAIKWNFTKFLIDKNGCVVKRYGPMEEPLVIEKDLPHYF
SMILES,Potency [1],Potency [2],Potency [3],Potency [4],Potency [5],Potency [6]
CCOCCn1nc(CC)c2nc(N3CCC(C(=O)O)CC3)nc(Nc3cc(C)ccn3)c21,inactive,inactive,inactive,inactive,inactive,inactive
C/C(=C\CCC(C)CCO)C(=O)OC1(C)CCC2C(C(=O)O)=COC(OC3OC(CO)C(O)C(O)C3O)C21 (stereo not given),inactive,inactive,inactive,inactive,inactive,inactive
C/C=C/C=C/C(=O)N1CC[C@]23c4ccccc4N[C@H]4N(C)c5cccc6c5[C@@]42CCN([C@H]6C2OC2(C)C)[C@H]13 (stereo not given in full),inactive,inactive,inactive,inactive,inactive,inactive
OC[C@H]1O[C@@H](Oc2cc(O)c3c(c2)O[C@@H](c2ccc(O)cc2)[C@H](O)C3)[C@H](O)[C@@H](O)[C@@H]1O,inactive,inactive,inactive,inactive,inactive,inactive
C=C1C[C@]23C[C@H]1CC[C@H]2C1=C[C@H]2OC(=O)[C@@](C)([C@H]1[C@@H]3C(=O)O)[C@H]2O,inactive,inactive,inactive,inactive,inactive,inactive
COC(=O)C1=COC(OC2OC(CO)C(O)C(O)C2O)C2C1C=CC2(O)CO (stereo not given),inactive,inactive,inactive,inactive,inactive,inactive
Nc1nc2c(c(N3CCNCC3)n1)CCC1=C2[C@@H]2CCCC[C@@H]2O1,16.3 µM (active),inactive,inactive,inactive,inactive,inactive
CC1=CC(=O)CC2C1(O)CCC(C)C21CC(c2ccoc2)OC1=O (stereo not given),inactive,inactive,inactive,inactive,inactive,inactive
O=C1NC(Cc2ccccc2)C(=O)N2CCCC12 (stereo not given),inactive,inactive,inactive,inactive,inactive,inactive
COc1cc(O)cc(/C=C/c2ccc(O[C@@H]3O[C@H](CO)[C@@H](O)[C@H](O)[C@H]3O)cc2)c1,7.96 µM (active),inactive,inactive,inactive,inactive,inactive
Cc1cc(C(N)=O)ccc1-n1c(CCC(=O)O)ccc1-c1ccc(-n2ccnc2)cc1,inactive,inactive,inactive,inactive,inactive,inactive
C[C@@H]1C(=O)OC[C@H]2C(C(=O)O)=C[C@@H]3CC(C)(C)C[C@]312,inactive,inactive,inactive,inactive,inactive,inactive
COC(=O)C(C)C1CCC2(C)C(=O)C=CC(C)(O)C2C1O (stereo not given),inactive,inactive,inactive,inactive,inactive,inactive
O=C(OC[C@@]1(O)CO[C@@H](O[C@H]2[C@H](Oc3ccc(O)cc3)O[C@H](CO)[C@@H](O)[C@@H]2O)[C@@H]1O)c1ccc(O)cc1,inactive,inactive,inactive,inactive,inactive,inactive
C=CCC1=C[C@]2(OC)[C@H](C)[C@@H](c3ccc(O)c(OC)c3)O[C@]2(OC)CC1=O,inactive,inactive,inactive,inactive,inactive,inactive
COc1cc2c(cc1OC)[C@@H]1[C@H](O)[C@@H](OC)C=C3CCN(C2)[C@H]31,4.5 µM (active),inactive,inactive,inactive,inactive,inactive
C[C@@H]1[C@H]2[C@H](O[C@@H]3O[C@H](CO)[C@@H](O)[C@H](O)[C@H]3O)OC=C(C(=O)O)[C@H]2C[C@@H]1O,inactive,inactive,inactive,inactive,inactive,inactive
O=C1CCC=CC1(O)C(=O)OCc1ccccc1O[C@@H]1O[C@H](CO)[C@@H](O)[C@H](O)[C@H]1O (stereo not given in full),5.02 µM (active),inactive,inactive,inactive,inactive,inactive
O=C(OC1C=C(CO)C2C(OC3OC(CO)C(O)C(O)C3O)OC=CC12)c1ccc(O)cc1 (stereo not given),inactive,inactive,inactive,inactive,inactive,inactive
COC(=O)C1(C)CCC2(C(=O)O)CCC3(C)C(=CCC4C5(C)CC(O)C(OC6OCC(O)C(O)C6O)C(C)(CO)C5CCC43C)C2C1 (stereo not given),inactive,inactive,inactive,inactive,inactive,inactive
CC(=O)C=C=C1C(C)(C)CC(O[C@@H]2O[C@H](CO)[C@@H](O)[C@H](O)[C@H]2O)CC1(C)O (stereo not given in full),inactive,inactive,inactive,inactive,inactive,inactive
CC1CC(O)/C=C/C(O)C(O)CC(=O)Cc2c(Cl)c(O)cc(O)c2C(=O)O1 (stereo not given),inactive,inactive,inactive,inactive,inactive,inactive
CC(C)C1=CC2C(CC[C@]2(C)O)[C@](C)(O)CC1 (stereo not given in full),inactive,inactive,inactive,inactive,inactive,inactive
OC[C@@]1(O)CO[C@@H](OC[C@H]2O[C@@H](Oc3c[nH]c4ccccc34)[C@H](O)[C@@H](O)[C@@H]2O)[C@@H]1O,inactive,inactive,inactive,inactive,inactive,inactive
C=C[C@]1(C)C[C@H](O)[C@@H]2[C@H](OC(=O)[C@@H]2C)C1/C(C)=C/O[C@@H]1O[C@H](CO)[C@@H](O)[C@H](O)[C@H]1O (stereo not given in full),inactive,inactive,inactive,inactive,inactive,inactive
COc1ccc(-c2c(-c3cc(C(=O)O)ccn3)ncn2C)cc1,inactive,inactive,inactive,inactive,inactive,inactive
COC(=O)C1=CO[C@@H](O[C@@H]2O[C@H](CO)[C@@H](O)[C@H](O)[C@H]2O)C2C1C(=O)C[C@H]2C (stereo not given in full),inactive,inactive,inactive,inactive,inactive,inactive
CCC1C(=O)OC23C=C[C@@H]4C(C(=O)O)=CO[C@H](O[C@@H]12)[C@@H]43 (stereo not given in full),18.3 µM (active),inactive,inactive,inactive,inactive,inactive
C=CC(C)(O)C(O)CC1C(C)(O)C(O)C(O)C2C(C)(C)CCCC21C (stereo not given),inactive,inactive,inactive,inactive,inactive,inactive
CN1c2ccccc2C(=O)N2CCC3c4ccccc4NC3C21 (stereo not given),2.01 µM (active),inactive,inactive,10.5 µM (active),inactive,inactive
